{
  "source": "PubChem BioAssay AID1619",
  "about": "(SRMLSC, 2009)",
  "note": "Hit rate of the full screen: of about 220,000 compounds, about 830 (0.38%) were called active. A selection follows. Results with a measured potency or affinity are listed apart. Unmarked numbers belong to inactive results.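 How the source made its calls: active means compound inhibiting the enzyme by more than half at any dose during confirmatory dose-response retesting; inconclusive means strong single-dose inhibitors picked by rank but not retested; inactive means the rest.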",
  "data": [
    {"target": "Leucine aminopeptidase (Plasmodium falciparum (isolate 3D7)) (UniProt Q8IL11)", "sequence (Q8IL11 whole entry, looked up)": "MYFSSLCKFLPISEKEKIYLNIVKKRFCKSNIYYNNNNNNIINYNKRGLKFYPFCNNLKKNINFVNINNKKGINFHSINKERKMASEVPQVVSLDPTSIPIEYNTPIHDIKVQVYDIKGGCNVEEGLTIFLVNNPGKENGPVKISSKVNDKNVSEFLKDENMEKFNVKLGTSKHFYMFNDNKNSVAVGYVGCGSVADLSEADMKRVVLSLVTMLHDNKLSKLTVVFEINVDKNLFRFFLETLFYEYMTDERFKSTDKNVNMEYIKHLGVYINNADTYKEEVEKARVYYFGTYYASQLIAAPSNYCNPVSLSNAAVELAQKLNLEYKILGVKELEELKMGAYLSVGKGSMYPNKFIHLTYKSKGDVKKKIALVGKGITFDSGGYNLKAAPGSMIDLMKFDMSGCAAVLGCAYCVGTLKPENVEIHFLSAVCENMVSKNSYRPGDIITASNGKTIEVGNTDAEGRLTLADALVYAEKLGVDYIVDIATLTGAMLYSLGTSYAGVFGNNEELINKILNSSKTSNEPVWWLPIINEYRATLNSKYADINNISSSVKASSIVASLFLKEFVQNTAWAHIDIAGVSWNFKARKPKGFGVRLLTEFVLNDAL", "test": "P. falciparum M17LAP inhibitors, primary screen, biochemical, fluorogenic H-Leu-NHMec substrate, 1536-well (AID 1619);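 further: plate controls were full reaction with DMSO carrier for no effect and no enzyme background for full effect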", "details": "recombinant M17LAP, H-Leu-NHMec fluorogenic kinetic assay; at 30 µM; stronger effect = higher value", "units": {"inhibition": "%"}, "values": [
      {"smiles": "O=C(NNC(=S)NC1CCCCC1)c1sc2ccccc2c1Cl", "inhibition": 13.2},
      {"smiles": "O=C(NNC(=O)C1CC2CCC1C2)c1ccccc1", "note": "(configuration not stated)", "inhibition": 17.8},
      {"smiles": "CC(C)(C)c1ccc(/C=C2\\Oc3cc(OC(=O)N4CCOCC4)ccc3C2=O)cc1", "inhibition": -5.21},
      {"smiles": "CCCC(C)NS(=O)(=O)c1ccc(OC)c(C)c1", "note": "(configuration not stated)", "inhibition": 1.13},
      {"smiles": "Cn1c(-c2ccc3ccccc3n2)nc2cnccc21", "inhibition": 9.33},
      {"smiles": "CCCNC(=O)C(=O)NCc1ccccn1", "inhibition": -4.32},
      {"smiles": "Cc1ccc(NC(=O)NC(=O)CN2C(=O)NC3(CCCCCCC3)C2=O)c(C)c1", "inhibition": 3.61},
      {"smiles": "Cc1ccc(NC(=O)CN2C(=O)NC3(CCC(C)CC3)C2=O)c(Cl)c1", "note": "(configuration not stated)", "inhibition": 21},
      {"smiles": "Cc1cc(NC(=O)CN2C(=O)NC3(CCCCCC3)C2=O)no1", "inhibition": -1.33},
      {"smiles": "Cc1cc(NC(=O)CN2C(=O)NC3(CCCCC3)C2=O)no1", "inhibition": -14.1},
      {"smiles": "O=C(CN1C(=O)NC2(CCCCC2)C1=O)Nc1ccccc1Cl", "inhibition": 30.3},
      {"smiles": "COc1ccccc1NC(=O)CN1C(=O)NC2(CCCCCCC2)C1=O", "inhibition": -0.01},
      {"smiles": "CCCNC(=O)c1cccc(NC(=O)C(C)C)c1", "inhibition": -3.07},
      {"smiles": "O=C(NC1CCCc2ccccc21)c1cccc(S(=O)(=O)N2CCOCC2)c1", "note": "(configuration not stated)", "inhibition": 2.84},
      {"smiles": "Cc1ccc(OCC(=O)Nc2sc3c(c2C#N)CCC3)cc1", "inhibition": 4.24},
      {"smiles": "CCc1onc(C)c1C(=O)Nc1cc(C)ccc1OC", "inhibition": 7.34},
      {"smiles": "COc1ccc2c(c1)SCC/C2=C\\CN1C(=O)CCC1=O", "inhibition": -6.21},
      {"smiles": "Cn1c(NCCc2ccccc2)cc(=O)n(C)c1=O", "inhibition": 1.23},
      {"smiles": "CCN(CC)S(=O)(=O)c1cccc(NC(=O)CSc2nnc(N)s2)c1", "inhibition": 2.68},
      {"smiles": "CCc1nc(SCC(=O)Nc2ccc(OC)cc2[N+](=O)[O-])n[nH]1", "inhibition": 11.8},
      {"smiles": "CCN(CC)C(=O)CSc1nc2ccc(NC(=O)CSc3nnc(N)s3)cc2s1", "inhibition": 19.7},
      {"smiles": "COc1ccc(NC(=O)CSc2nnc(N)s2)c([N+](=O)[O-])c1", "inhibition": 8.5},
      {"smiles": "Cc1ccc(NC(=O)CSc2nnc(N)s2)c([N+](=O)[O-])c1", "inhibition": 26.8},
      {"smiles": "COc1ccc(NC(=O)CSc2n[nH]c(N)n2)c([N+](=O)[O-])c1", "inhibition": 56.1},
      {"smiles": "CCCCOC(=O)C(C#N)c1nc2ccccc2nc1N1CCN(Cc2ccc3c(c2)OCO3)CC1", "note": "(configuration not stated)", "inhibition": -4.21},
      {"smiles": "C/C(=N\\NC(=O)c1ccc(CN2CCOCC2)cc1)c1ccc(NC(=O)c2ccccc2)cc1", "inhibition": 4.99},
      {"smiles": "COc1ccc(C2CC(c3ccccc3)=NN2C(=O)COC(=O)CNC(=O)c2ccccc2)cc1", "note": "(configuration not stated)", "inhibition": -5.9},
      {"smiles": "CCCCC(CC)C(=O)Nc1ccccc1C#N", "note": "(configuration not stated)", "inhibition": 2.15},
      {"smiles": "CCOC(=O)C1CCCCN1Cc1cn[nH]c1-c1ccc(F)cc1F", "note": "(configuration not stated)", "inhibition": 0.93},
      {"smiles": "CCOC(=O)NC1(Nc2cccc(Cl)c2)Oc2ccccc2O1", "inhibition": 13.3},
      {"smiles": "Cc1[nH]n(-c2ccccc2)c(=O)c1-c1ccc(Cl)cc1", "inhibition": 14.5},
      {"smiles": "Cc1[nH]n(C(C)(C)C)c(=O)c1Sc1ccc(Cl)cc1", "inhibition": -0.55},
      {"smiles": "O=C(CC1Oc2ccccc2NC1=O)NCc1ccccc1", "note": "(configuration not stated)", "inhibition": 2.31},
      {"smiles": "CC(=O)NCCc1nc2ccccc2n1CCOc1ccccc1C", "inhibition": -3.06},
      {"smiles": "COCc1cc(=O)n2[nH]c(-c3cccc(Br)c3)cc2n1", "inhibition": 6.67},
      {"smiles": "O=C(O)c1cccc(NC(=S)N/N=C/c2cccc(O)c2)c1", "inhibition": 56.3},
      {"smiles": "COc1cc(/C=N/NC(=S)Nc2cccc(C(=O)O)c2)cc(OC)c1OC", "inhibition": 41},
      {"smiles": "COc1ccc(/C=N/NC(=S)Nc2cccc(C(=O)O)c2)cc1OC", "inhibition": 38.7},
      {"smiles": "O=C(O)c1cccc(NC(=S)N/N=C/c2ccccn2)c1", "inhibition": 26.1},
      {"smiles": "Cc1cccc(NC(=S)N/N=C/c2c[nH]c3ccccc23)c1", "inhibition": 7.36},
      {"smiles": "COc1cc(/C=N/NC(=S)Nc2cccc(C(=O)O)c2)ccc1O", "inhibition": 56.1},
      {"smiles": "CCCCCCCCC(=O)N/N=C(\\C)c1ccc(O)cc1O", "inhibition": 0.48},
      {"smiles": "Cc1ccccc1OCCn1cc(/C(N)=N/O)c2ccccc21", "inhibition": 3.74},
      {"smiles": "CCO[C@@H]1OC(C(=O)N2CCOCC2)=C[C@H](c2coc3ccccc3c2=O)[C@H]1CCCO", "inhibition": -0.63},
      {"smiles": "CC(=O)c1ccc(NC(=O)c2ccc(S(=O)(=O)c3ccccc3)cc2)cc1", "inhibition": -3.53},
      {"smiles": "O=C(CC(Nc1ccc(F)cc1)c1ccccc1)c1ccccc1", "note": "(configuration not stated)", "inhibition": -9.06},
      {"smiles": "O=C(CN(Cc1ccccc1)C(=O)c1ccco1)NCc1ccc(F)cc1", "inhibition": 4.59},
      {"smiles": "O=C(CSc1nc(O)cc(=O)[nH]1)N1c2ccccc2Sc2ccccc21", "inhibition": 39.5},
      {"smiles": "O=C(CSc1ccc(Cl)cc1)Nc1cccc(-c2nnc(-c3ccco3)o2)c1", "inhibition": 6.07},
      {"smiles": "Cc1cccc(NC(=O)CSc2nnc(-c3ccccc3)n2N)c1C", "inhibition": 1.89},
      {"smiles": "N#Cc1c(-c2ccccc2)nc(-c2ccccc2)[nH]c1=O", "inhibition": 5.14},
      {"smiles": "Cc1nc(SCC(=O)N2c3ccccc3Sc3ccccc32)n[nH]1", "inhibition": 17.3},
      {"smiles": "O=C(CSc1nc(-c2ccc(Cl)cc2)[nH]c(=O)n1)Nc1cccc(Cl)c1", "inhibition": -10.8},
      {"smiles": "N#Cc1c(N)nc(-c2ccccc2)nc1-c1ccccc1", "inhibition": -4.62},
      {"smiles": "COCc1cc(C)nc(SCC(=O)Nc2cccc(C)c2C)c1C#N", "inhibition": 6.16},
      {"smiles": "O=C(CCn1c(=O)oc2ccccc21)NC1=NCCS1", "inhibition": 4.21},
      {"smiles": "C(=C\\c1ccccc1)/C=N/N1CCN(Cc2ccccc2)CC1", "inhibition": 3.39},
      {"smiles": "O=c1c2sccc2nc(SCc2cc(=O)n3ccccc3n2)n1Cc1ccccn1", "inhibition": 18},
      {"smiles": "O=C(CSc1ccc(Cl)cc1)Nn1cnnc1", "inhibition": 8.97},
      {"smiles": "N#CCCN1CCN(S(=O)(=O)c2ccc(S(=O)(=O)NC3CCCC3)cc2)CC1", "inhibition": 5.82},
      {"smiles": "O=C(Cn1nc2n(c1=O)-c1ccccc1SC2)N/N=C/c1cccnc1", "inhibition": 3.98},
      {"smiles": "COc1ccc(CN2C(=O)c3ccccc3C2=O)cc1C(=O)OC(C)C(=O)NC(N)=O", "note": "(configuration not stated)", "inhibition": -1.41}
    ]}
  ]
}
